IDE cell inh: human IDE inhibitors in live cells, primary screen, fluorescence polarization, HEK cells, FAbetaB substrate; 0.41% of 320,000 active; FAbetaB cleavage; inhibition, % at 5.59 µM; AID 434962, 2010;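 active means percent inhibition above the average of all tested compounds plus 3 SD, set per screening campaign, cut at about 16% in these data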;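 further: IDE supplied by intact live HEK cells; FP after avidin binding of uncleaved biotin substrate so inhibition keeps polarization high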
Target sequence (P14735 whole entry, looked up): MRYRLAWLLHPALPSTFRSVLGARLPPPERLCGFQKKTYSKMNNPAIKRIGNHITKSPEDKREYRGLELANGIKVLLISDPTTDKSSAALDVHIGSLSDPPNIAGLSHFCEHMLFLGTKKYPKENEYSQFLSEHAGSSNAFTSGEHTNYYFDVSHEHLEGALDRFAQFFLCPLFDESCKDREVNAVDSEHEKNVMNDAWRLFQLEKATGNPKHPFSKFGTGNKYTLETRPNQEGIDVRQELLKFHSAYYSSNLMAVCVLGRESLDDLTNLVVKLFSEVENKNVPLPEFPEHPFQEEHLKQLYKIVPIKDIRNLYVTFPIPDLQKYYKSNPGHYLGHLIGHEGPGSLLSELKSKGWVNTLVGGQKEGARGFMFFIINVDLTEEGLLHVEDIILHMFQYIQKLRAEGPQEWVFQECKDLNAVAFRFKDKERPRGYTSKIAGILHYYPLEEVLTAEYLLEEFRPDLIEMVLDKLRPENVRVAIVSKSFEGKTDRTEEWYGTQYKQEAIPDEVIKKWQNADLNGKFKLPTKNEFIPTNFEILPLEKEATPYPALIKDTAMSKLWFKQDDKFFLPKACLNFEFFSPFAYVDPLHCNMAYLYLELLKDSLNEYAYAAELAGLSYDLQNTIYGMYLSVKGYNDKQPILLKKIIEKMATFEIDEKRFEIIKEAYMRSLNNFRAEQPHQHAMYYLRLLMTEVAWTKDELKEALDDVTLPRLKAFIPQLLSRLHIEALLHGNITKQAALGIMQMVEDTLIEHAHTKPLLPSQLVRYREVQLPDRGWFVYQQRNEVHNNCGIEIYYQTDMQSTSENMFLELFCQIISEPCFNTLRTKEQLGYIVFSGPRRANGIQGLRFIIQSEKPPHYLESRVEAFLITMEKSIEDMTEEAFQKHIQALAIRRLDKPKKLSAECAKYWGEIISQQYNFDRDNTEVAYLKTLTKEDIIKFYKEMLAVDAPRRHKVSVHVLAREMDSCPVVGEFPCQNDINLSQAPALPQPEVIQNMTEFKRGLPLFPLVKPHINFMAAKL
cardiac RTF act: cardiac RTF calcium sensitivity activators, primary screen, biochemical, IANBD-TnC fluorescence, EC20 calcium. Troponin I, cardiac muscle (Homo sapiens) + Troponin T, cardiac muscle (Homo sapiens) + …. IANBD-labeled TnC RTF fluorescence at EC20 calcium; 0% EC20 calcium, 100% full calcium. activation, % at 7.2 µM. 0.24% of 340,000 active. AID 493008, 2010;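 active means activation above the mean over all tested compounds plus 3 SD, cut at about 30% in these data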;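 further: rise in fluorescence read as greater calcium sensitivity of cardiac thin filaments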
TPT1 inhibitor: Candida albicans TPT1 enzyme inhibitors, primary screen, biochemical, fluorescence polarization. tRNA 2'-phosphotransferase TPT1 (Candida albicans SC5314). recombinant caTPT1, FP RNA substrate dephosphorylation. inhibition, % at 5 µM. 0.81% of 300,000 active. AID 1962, 2009;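 active means inhibition above the mean of all tested compounds plus 3 SD, set per screening campaign, cut at about 24% in these data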
CRFBP-R2 agonist: agonists of CRF-BP/CRF-R2 complex, primary screen, cell-based, HEK293, calcium dye fluorescence, uHTS | 0.46% of 350,000 active | AID 588473, 2011 | activation, % at 13.2 µM | calcium dye fluorescence (FLIPR); percent of saturating CRF peptide response;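 active means activation of at least 50%, plus an integration ratio under a set limit after plate pattern correction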
RTF Ca sens inh: cardiac RTF calcium sensitivity inhibitors, primary screen, biochemical, IANBD-TnC fluorescence, EC70 calcium | 0.12% of 340,000 active | IANBD-labeled cardiac RTF, Ca2+ fluorescence | inhibition, % at 7.15 µM | Troponin I, cardiac muscle (Homo sapiens) + Troponin T, cardiac muscle (Homo sapiens) + …;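 active means inhibition above the mean inhibition of all tested compounds plus 3 SD, cut at about 17% in these data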;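 further: assay run at fixed EC70 calcium of 1.6 mM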
IDE act: human IDE activators in live cells, primary screen, fluorescence polarization, HEK cells, FAbeta-B substrate | Insulin-degrading enzyme (Homo sapiens), P14735 | FAbeta-B cleavage; 0% vehicle, 100% cell-free pure enzyme wells | activation, % at 5.96 µM | 0.073% of 340,000 active | AID 493087, 2011;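 active means activation above the mean of all tested compounds plus 3 SD, set per screening campaign, cut at about 17% in these data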
caTPT1 confirm: Candida albicans TPT1 inhibitors, confirmation, biochemical, fluorescence polarization, triplicate; 74% of 2,400 active; inhibition, % at 5 µM; recombinant caTPT1, RNase T1 coupled; shares compounds with TPT1 inhibitor;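 active means inhibition above the primary screen limit, the mean inhibition of all tested compounds plus 3 SD, cut at about 25% in these data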
RNase T1 inh: RNase T1 inhibitors, counter-screen for TPT1 inhibitor project, biochemical, fluorescence polarization | shares compounds with TPT1 inhibitor | RNase T1 cleavage, 1536-well | inhibition, % at 5 µM | 83% of 2,400 active;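 active means inhibition above the solvent-only control well mean plus 3 SD, limit set per screening run, cut at about 23% in these data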;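 further: inhibitors block cleavage so intact labeled substrate keeps polarization high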
Numbers stand for hits; – = inactive; · = not tested or not shown. This is a sample that favours compounds with a hit; in the whole collection about 1.5% have one here.

SMILES | IDE cell inh | cardiac RTF act | TPT1 inhibitor | CRFBP-R2 agonist | RTF Ca sens inh | IDE act | caTPT1 confirm | RNase T1 inh
Clc1ccc(Cn2c(/C=C/c3ccco3)nc3ccccc32)cc1 | – | – | 29.1 | – | – | – | 33.7 | 46.4
CCN1CCc2c(sc(NC(=O)c3ccc(S(=O)(=O)N(CC)c4ccccc4)cc3)c2C(N)=O)C1 | – | – | 97 | 201 | – | – | 103 | 107
O=C1CSC(c2cccc([N+](=O)[O-])c2)N1Cc1ccccc1 (stereo not given) | · | – | · | – | – | – | · | ·
O=C(CCN1C(=O)/C(=C/c2cccs2)SC1=S)Nc1ccccn1 | – | – | 33 | – | – | – | 31 | 42
CCN1/C(=C/c2ccc3cc(C)ccc3[n+]2C)Sc2ccc3sccc3c21 | · | – | · | – | – | – | · | ·
NC(=O)c1c(NC(=O)c2ccccc2)sc2c1CCN(Cc1ccccc1)C2 | – | 49 | 71 | 178 | – | – | 56 | 66
CCN(CC)c1ccc(NC(=O)Cn2c(C(C)NC(=O)c3ccccc3)nc3ccccc32)cc1 (stereo not given) | – | – | 52.7 | – | – | – | – | –
O=C(NCc1ccccc1)C(c1ccccc1)N(C(=O)c1csnn1)C1CCCC1 (stereo not given) | – | – | – | – | – | – | · | ·
CC1(C(=O)NCc2ccc(Cl)c(Cl)c2)Oc2cccnc2NC1=O (stereo not given) | – | – | – | – | – | – | · | ·
COc1cc(/C=C(/C#N)c2nc3ccccc3c(=O)[nH]2)ccc1O | – | – | 102 | 68 | – | – | 126 | 124
COC(=O)c1ccc(NC(=O)Cc2ccccc2)cc1 | – | – | – | – | – | – | · | ·
CC(OC(=O)C1CCN(S(=O)(=O)c2ccc(F)cc2)CC1)C(=O)NC1CCCCC1C (stereo not given) | – | – | – | – | – | – | · | ·
Cc1cc(C)c(C(=O)Cn2cnc3cc([N+](=O)[O-])ccc3c2=O)cc1C | – | – | – | – | – | – | · | ·
COc1ccc(OC)c(-c2cc(C(=O)N/N=C/c3ccc(F)cc3)c3ccccc3n2)c1 | – | · | – | – | · | · | · | ·
CCCNC(=S)N1CCN(c2nc(-c3ccc(C)cc3)cs2)CC1 | – | – | – | – | – | – | · | ·
CC12CCC(C(=O)N(CC3CO3)C1=O)C2(C)C (stereo not given) | – | – | – | – | – | – | · | ·
COc1ccc(OC)c(C2=C/C(=C/c3ccccn3)C(=O)O2)c1 | – | – | 80 | 76 | – | – | 84 | 90
Cc1cc(/C=C2\SC(=S)NC2=O)c(C)n1C | – | – | 52.8 | – | – | – | 69.4 | 84.4
COc1ccc(NC2=Nc3cccc4cccc2c34)cc1 | – | – | 26 | – | – | – | 37 | 48
O=C(c1cnn2c(C(F)(F)F)cc(-c3ccc4c(c3)OCO4)nc12)N1CCCCC1 | – | – | – | – | – | – | · | ·
O=C(O)CC(NC(=O)c1cccc([N+](=O)[O-])c1)c1ccc2c(c1)OCO2 (stereo not given) | – | – | – | – | – | – | · | ·
CCOC(=O)CN(C(=O)COc1ccc2c(C)cc(=O)oc2c1)c1ccc(OCC)cc1 | – | – | – | – | – | – | · | ·
CCCN1CCc2c(sc(NC(=O)c3ccc(S(=O)(=O)N4CCCC4)cc3)c2C(N)=O)C1 | – | – | 120 | 62 | – | – | 132 | 132
COc1cc(/C=C(\C#N)C(=O)Nc2ccccn2)ccc1O | – | – | 33.9 | – | – | – | 57.2 | 63.5
O=C(O)c1cccc(-c2ccc(/C=c3/sc4nc5ccccc5n4c3=O)o2)c1 | – | – | 97 | 69 | – | – | 118 | 121
SMILES | IDE cell inh | cardiac RTF act | TPT1 inhibitor | CRFBP-R2 agonist | RTF Ca sens inh | IDE act | caTPT1 confirm | RNase T1 inh
O=C1CSC(=S)N1/N=C/c1cc(Br)c(O)c(Br)c1 | 132.6 | 56.0 | 81.7 | 184.9 | – | – | 75.0 | 83.7
COc1ccc(/C=C2\SC(=S)N(CCCC(=O)Nc3cccc(C(=O)O)c3)C2=O)cc1OC | – | – | 36.2 | – | – | – | 50.3 | 66.1
CCc1cccc(OCCCn2ccnc2)c1 | – | – | 36 | – | – | – | – | –
Oc1c(/C=N/c2ccccn2)sc2ccccc12 | – | – | 44.8 | – | – | – | 56.6 | 67.2
O=C(COc1ccc2ccccc2c1)Nc1nccs1 | – | – | 28.2 | – | – | – | – | –
CC(C)OCCCn1c(-c2ccco2)nc2nc3ccccc3nc21 | – | – | 26 | – | – | – | – | 24
N#Cc1c(N)n(CCNC(=O)c2cccs2)c2nc3ccccc3nc12 | – | – | 63 | – | – | – | 45 | 59
Cc1cc(/C=C2\SC(=S)NC2=O)c(C)n1-c1ccccc1 | – | · | 72.6 | – | · | · | 69.1 | 83.2
CCN1C(=O)/C(=C/N2CCc3ccccc3C2)SC1=S | – | – | – | – | – | – | · | ·
CCN(CC)c1ccc(C=N/C(C#N)=C(\N)C#N)cc1 | – | – | 83 | – | – | – | 116 | 121
Nc1ccc(C(=O)N/N=C/c2cn(Cc3ccc(F)cc3)c3ccccc23)cc1 | · | – | · | – | – | – | · | ·
CCCCCC1CCC(C(=O)N2CCOCC2)CC1 (stereo not given) | – | – | – | – | – | – | · | ·
c1ccc(NC2=Nc3cccc4cccc2c34)cc1 | – | – | – | – | – | – | · | ·
C#CCOCCOCCOCCNc1nc(N2CCN(C(=O)CCCCCCCCCCNC(=O)[C@H](CCCCN)n3cc(C)nn3)CC2)nc(N2CCN(C(=O)CCCCCCCCCCNC(=O)[C@H](CCCN=C(N)N)n3cc(C[C@@H](C)CC)nn3)CC2)n1 | – | · | – | – | · | · | · | ·
COc1cc(/C=C(\C#N)C(=O)Nc2ccc3c(c2)OCCO3)ccc1O | – | – | 57.3 | – | – | – | 71.4 | 76.8
Oc1c(C=Nc2cccnc2)sc2ccccc12 | – | – | – | – | – | – | · | ·
O=C(NN1C(=O)/C(=C/c2ccc(O)c([N+](=O)[O-])c2)SC1=S)c1ccccc1Cl | – | – | 75.2 | – | – | – | 55.0 | 66.2
CCCCNc1cc(C(=O)O)cc(S(N)(=O)=O)c1Oc1ccccc1 | – | – | – | – | – | – | · | ·
Cc1[nH]n(-c2ccccc2)c(=O)c1C=Nc1ccc2[nH]c(=O)[nH]c2c1 | – | – | – | – | – | – | · | ·
COc1ccc2nc3sc(C(=O)N4CCN(C)CC4)cc3cc2c1 | – | – | – | – | – | – | · | ·

From PubChem
